From PubChem BioAssay (Tox21) come the findings set out here.

Assay [1] is described as follows: qHTS assay to identify small molecule antagonists of the retinoid-related orphan receptor gamma (ROR-gamma) signaling pathway - cell viability counter screen (AID 1159520). Further: nearly all actives have a fitted effect of over 50% in size. The method, boiled down: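 Cytotoxicity was read from cellular ATP (CellTiter-Glo luminescence) after 16 hr at 37 C with 1 uM doxycycline induction. The inducer was added 2 hr after compound transfer to Tet-on ROR gamma CHO cells.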

Assay [2] has as its target Nuclear receptor ROR-gamma (Homo sapiens) (UniProt P51449). Briefly: qHTS assay to identify small molecule antagonists of the retinoid-related orphan receptor gamma (ROR-gamma) signaling pathway (AID 1159521;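 further: CHO cells with doxycycline inducible ROR-gamma driving an RORE luciferase reporter; top concentration of the series differs between compounds; nearly all actives have a fitted effect of over 50% in size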). The procedure, abridged:
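Tet-on ROR-gamma CHO cells with ROR response element-luciferase reporter; compounds added 2 hr before 1 uM doxycycline induction, then 16 hr at 37 C. Antagonism scored as decreased ONE-Glo luminescence.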

Assay [3] can be described thus: qHTS assay to identify small molecule agonists of the AP-1 signaling pathway - cell viability counter screen (AID 1159525; calls by dose curve; further: nearly all actives have a fitted effect of over 55% in size). The procedure, abridged:
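Luminescent ATP readout (Cell Titer Glo, 30 min RT), normalised to DMSO and tetra n-octyl ammonium bromide controls. Cells were ME-180 AP-1-bla in 0.5% dialyzed FBS Opti-MEM, with a 5 h, 37 °C compound exposure.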

A short description of assay [4]: qHTS assay to identify small molecule agonists of the AP-1 signaling pathway (AID 1159526; calls by dose curve).
The target in assay [5] is Retinoic acid receptor RXR-alpha (Homo sapiens) (UniProt P19793). In words: qHTS assay to identify small molecule agonists of the RXR signaling pathway (AID 1159527; calls by dose curve; further: nearly all actives have a fitted effect of over 35% in size). The procedure, abridged:
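GeneBLAzer RXR-alpha-UAS-bla HEK 293T cells in 2% charcoal-stripped FBS medium were exposed to compounds for 16 hr at 37 C in agonist mode. Beta-lactamase reporter read as 460/530 nm FRET ratio after 2 hr substrate loading.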

Assay [6] is described as follows: qHTS assay to identify small molecule agonists of the RXR signaling pathway - cell viability counter screen (AID 1159529). Further: nearly all actives have a fitted effect of over 50% in size. Further: potency means the concentration at half of the fitted maximal effect. The procedure, abridged: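 RXR-alpha-UAS-bla HEK 293T cells in medium with 2% charcoal-stripped FBS were pre-incubated 5 hr, then compound-treated 16 hr at 37 C. Viability was read by CellTiter-Glo luminescence in the same wells as the beta-lactamase assay, with tetraoctyl ammonium bromide as positive control.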

Assay [7] in a line: qHTS assay to identify small molecule antagonists of the retinoid acid receptor (RAR) signaling pathway - cell viability counter screen (AID 1159551). Further: nearly all actives have a fitted effect of over 35% in size. Further: potency means the concentration at half of the fitted maximal effect. The procedure, abridged:
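Luminescent ATP quantitation (CellTiter-Glo) gave cell viability in C3RL4 cells exposed to test chemicals for 6 h at 37 C alongside 1 uM final retinol.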

A short description of assay [8]: qHTS assay to identify small molecule antagonists of the retinoic acid receptor (RAR) signaling pathway (AID 1159552; further: nearly all actives have a fitted effect of over 50% in size; further: potency means the concentration at half of the fitted maximal effect). The procedure, abridged: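 Retinol signaling pathway inhibitors screened in C3RL4 RARE-luciferase reporter cells seeded overnight at 37 C, then compounds added with 1 uM (final) retinol as pathway substrate. After 6 hr at 37 C, luciferase luminescence read after 30 min at room temperature.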

Assay [9] can be described thus: qHTS assay to identify small molecule antagonists of the estrogen related receptor (ERR) signaling pathway from Tox21 library - cell viability counter screen (AID 1224834). Further: nearly all actives have a fitted effect of over 30% in size. Further: potency means the concentration at half of the fitted maximal effect. The procedure, abridged: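 Fluorescence from CellTiter-Fluor gives the viability read-out, taken 30 min after reagent addition. Before that, ERR cells seeded 6 h earlier were incubated with compounds for 17.5 h at 37 C.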

Assay [10] can be described thus: qHTS assay to identify small molecule agonists of the vitamin D receptor (VDR) signaling pathway - cell viability counter screen (AID 743224). The procedure, abridged: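 Luminescence from CellTiter-Glo, read after 30 min at room temperature, reports viability of VDR-bla cells treated with compounds for 16 h at 37C in the wells used for the beta-lactamase FRET read.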

A short description of assay [11]: qHTS assay to identify small molecule antagonists of the vitamin D receptor (VDR) signaling pathway - cell viability counter screen (AID 743225). Further: nearly all actives have a fitted effect of over 50% in size. Further: potency means the concentration at half of the fitted maximal effect. The procedure, abridged: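 VDR-UAS-bla HEK 293T cells were plated and incubated 4 h at 37C, then dosed with compound plus 3 nM (final) 1-alpha,25-dihydroxyvitamin D3 for 16 h. After the 2 h beta-lactamase read, viability in the same wells was read as CellTiter-Glo luminescence after 30 min at room temperature.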

Assay [12] can be described thus: qHTS assay to identify small molecule agonists of the endoplasmic reticulum stress response signaling pathway - cell viability counter screen (AID 1159517; calls by dose curve; further: nearly all actives have a fitted effect of over 50% in size; further: potency means the concentration at half of the fitted maximal effect). The method, boiled down: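 Cells, HeLa ESRE-bla; density, 1,500/well; dosing, 5 hr at 37 C, 5% CO2; readout, CellTiter-Glo luminescence after 30 min RT.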
A short description of assay [13]: qHTS assay to identify small molecule agonists of the retinoic acid receptor (RAR) signaling pathway (AID 1159553). Further: potency means the concentration at half of the fitted maximal effect. The procedure, abridged: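 Luminescence from a RARE-driven luciferase reporter in C3RL4 cells served as the read-out, measured after 30 min with detection reagent at room temperature. Compounds in DMSO were applied for 6 hr at 37 C following overnight seeding.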

Inconclusive results are not listed. A number with no mark means an inactive call. Active and inactive are the calls of the source. Unless noted, the call rests on the fitted dose curve; in most records, active means well fitted curve in the direction sought with a large enough effect in the repeat runs; inconclusive means weak or mixed curves; inactive means no such curve, though single readings can be large; an effect the other way counts as inactive or inconclusive.

Chain of Retinoic acid receptor RXR-alpha (Homo sapiens) (P19793 whole entry, looked up): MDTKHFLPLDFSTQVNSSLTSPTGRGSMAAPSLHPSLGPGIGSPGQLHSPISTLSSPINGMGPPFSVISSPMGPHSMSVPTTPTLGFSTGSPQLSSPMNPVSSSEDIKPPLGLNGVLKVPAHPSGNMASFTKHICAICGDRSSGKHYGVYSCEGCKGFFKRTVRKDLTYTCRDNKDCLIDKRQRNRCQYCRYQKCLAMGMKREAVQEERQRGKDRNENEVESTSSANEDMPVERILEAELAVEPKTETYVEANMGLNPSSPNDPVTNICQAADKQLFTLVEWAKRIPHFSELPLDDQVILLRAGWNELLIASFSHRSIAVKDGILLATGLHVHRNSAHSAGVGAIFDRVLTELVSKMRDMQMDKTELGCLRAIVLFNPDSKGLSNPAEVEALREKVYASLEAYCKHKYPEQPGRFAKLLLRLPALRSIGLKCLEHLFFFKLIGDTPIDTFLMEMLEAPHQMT

Regarding `CCc1cccc(CC)c1NC(=O)C(=O)O`, the Potency entry in assay [1], in [2], in assay [3], in assay [4], in assay [5] and in assay [6] was “inactive” throughout. In addition, the Potency entry in assay [7] and in assay [8] was “inactive” each time.
Turning to `COc1cccc(O)c1`, the Potency result in assay [1], in [2], in [3], in assay [4], in assay [5] and in assay [6] was “inactive” each time. Further, the Potency entry in assay [7], in assay [8] and in assay [9] was “inactive” throughout.
As for `CCCCCCCOC(=O)c1ccccc1C(=O)OCCCCCCC`, the Potency entry in assay [1], in [2], in assay [3], in assay [4], in [5] and in assay [6] was “inactive” in each case. In addition, the Potency result in assay [7] and in assay [8] was “inactive” in each case.
Regarding `Cc1cccc(C)n1`, the Potency result in assay [1], in assay [2], in assay [3], in assay [4], in assay [5] and in assay [6] was “inactive” in each case. Moreover, the Potency entry in assay [7], in assay [8] and in assay [9] was “inactive” throughout.
On to `C=CC(C)C#N` (stereo unspecified), for which the Potency result in [1], in [2], in assay [3], in assay [4], in assay [5] and in [6] was “inactive” each time. Moreover, the Potency result in assay [7] and in [8] was “inactive” each time.
For `Cc1cc(=O)[nH]c(=O)[nH]1`, the Potency entry in [1], in assay [2], in assay [3], in [4], in assay [5] and in assay [6] was “inactive” throughout. Moreover, the Potency result in [7] and in [8] was “inactive” in each case.
On to `CC(C)(C)c1n[nH]c(=O)n(N)c1=O`, for which the Potency result in [1], in [2], in [3], in assay [4], in [5] and in [6] was “inactive” throughout. Further, the Potency result in assay [7] and in assay [8] was “inactive” in each case.
`Cc1cnccn1`: the Potency result in assay [1], in assay [2], in assay [3], in assay [4], in assay [5] and in [6] was “inactive” each time. Further, the Potency entry in [7] and in assay [8] was “inactive” throughout.
For the molecule `CCOC(=O)CN`, the Potency entry in assay [1], in assay [2], in assay [3], in [4], in assay [5] and in [6] was “inactive” throughout. Moreover, the Potency result in assay [7], in [8] and in assay [9] was “inactive” throughout.
With `CC1(C)COCN1`, the Potency result in assay [1], in [2], in assay [3], in assay [4], in [5] and in assay [6] was “inactive” throughout. Further, the Potency result in [7], in assay [8] and in assay [9] was “inactive” throughout.
Turning to `CCCCCCCC(OC)OC`, the Potency result in assay [1], in [2], in assay [3], in assay [4], in assay [5] and in assay [6] was “inactive” in each case. The Potency result in assay [7] and in assay [8] was “inactive” in each case.
Regarding `COc1cccc(OC)c1O`, the Potency result in assay [1], in assay [2], in assay [3], in assay [4], in assay [5] and in assay [6] was “inactive” each time. The Potency entry in assay [7], in assay [8] and in [9] was “inactive” each time.
Regarding `Cn1cccc1`, the Potency entry in assay [1], in assay [2], in assay [3], in assay [4], in [5] and in [6] was “inactive” in each case. Also, the Potency result in assay [7], in assay [8] and in assay [9] was “inactive” each time.
Regarding `C=C(C)CCCC`, the Potency entry in assay [1], in assay [2], in assay [3], in assay [4], in assay [5] and in assay [6] was “inactive” throughout. Besides, the Potency result in [7], in assay [8] and in [9] was “inactive” throughout.
Regarding `CCCCCCCCCCCCN(CCO)CCO`, the Potency in assay [10] was 30.8 µM (active); in assay [11], 43.5 µM (active); in assay [12], 43.5 µM (active); in assay [7], 68.3 µM (active); in [8] it was 54.3 µM (active); in assay [9], 68.3 µM (active).
With `C/C=C/CO`, the Potency entry in assay [1], in assay [2], in assay [3], in assay [4], in assay [5] and in assay [6] was “inactive” each time. Besides, the Potency result in assay [7], in assay [8] and in [9] was “inactive” in each case.
Take `C=CC/C=C/C/C=C/C/C=C/C`: the Potency entry in assay [1], in [2], in assay [3], in assay [4], in assay [5] and in [6] was “inactive” throughout. In addition, the Potency result in assay [7], in assay [8] and in assay [9] was “inactive” in each case.
In the case of `CCC(C)C(=O)OC` (stereo unspecified), the Potency result in [1], in [2], in assay [3], in assay [4], in assay [5] and in assay [6] was “inactive” each time. Besides, the Potency result in [7], in [8] and in assay [9] was “inactive” throughout.
In the case of `CCN(CC)c1ccc(N)cc1`, the figures for the Potency in assay [10], in [13] and in [9] were 20 µM (active), 3.15 µM (active) and 28.1 µM (active), respectively. For the same molecule, the Potency entry in [11], in [12] and in assay [8] was “inactive” throughout.
For the molecule `CCO[Si](C)(C)OCC`, the Potency result in assay [1], in [2], in assay [3], in [4], in assay [5] and in assay [6] was “inactive” in each case. The Potency entry in assay [7], in [8] and in assay [9] was “inactive” throughout.
As for `CCCCCCC(C)OC(=O)COc1nc(F)c(Cl)c(N)c1Cl` (stereo unspecified), the Potency in assay [10] was 43.6 µM (active); in assay [11] it was 49 µM (active); in [12] it was 54.9 µM (active); in assay [6] it was 34.7 µM (active).
In the case of `Cc1c(-c2ccc(O)cc2)n(Cc2ccc(OCCN3CCCCCC3)cc2)c2ccc(O)cc12`, the Potency result in [12] is “inactive”. For the same molecule, the Potency in [6] is 26.8 µM (active); in assay [9], 29.8 µM (active).
Regarding `Cc1c(C)n(Cc2ccccc2)c2ccc(C(=O)OCCN(C)C)cc12`, the Potency entry in assay [12], in assay [7], in [8] and in assay [13] was “inactive” in each case.
Consider `C#CC(O)CCC` (stereo unspecified), for which the Potency entry in [1], in [2], in assay [3], in assay [4], in assay [5] and in assay [6] was “inactive” in each case. The Potency entry in assay [7] and in assay [8] was “inactive” in each case.
With `CC(=O)C=O`, the Potency result in assay [1], in [2], in assay [3], in assay [4], in assay [5] and in [6] was “inactive” in each case. For the same molecule, the Potency result in [7], in assay [8] and in [9] was “inactive” throughout.
Take `CO[Si](CCCNCCNCCN)(OC)OC`: the Potency result in assay [1], in assay [2], in assay [3], in assay [4], in assay [5] and in assay [6] was “inactive” each time. Also, the Potency entry in assay [7] and in assay [8] was “inactive” in each case.
`CCOC(OCC)C(=O)c1ccccc1`: the Potency result in [1], in assay [2], in assay [3], in assay [4], in [5] and in assay [6] was “inactive” throughout. In addition, the Potency entry in assay [7], in assay [8] and in [9] was “inactive” in each case.
With `OCCCS`, the Potency entry in [1], in [2], in assay [3], in assay [4], in [5] and in assay [6] was “inactive” each time. The Potency result in assay [7], in assay [8] and in [9] was “inactive” in each case.
